# Measurements: PubChem BioAssay AID2551 (National Center for Advancing Translational Sciences (NCATS), 2010)
# Among all 310,000 compounds or so, about 17,000 (5.5%) were called active. A call without a number means that no potency is given here. Not shown: some 11% with an inconclusive outcome. Many of the other results were omitted from the sample, so actives are more common in it than they were. Values without a mark were called inactive. The call rests on the fitted dose curve; in most records, active means well fitted inhibition curve with a large enough effect; inconclusive means small, poorly fitted or top-dose-only effect, or effect the other way; inactive means no such curve, though single readings can be large or run the other way.
# Target: Nuclear receptor ROR-gamma (Mus musculus) (UniProt P51450)
# Sequence (P51450 whole entry, looked up): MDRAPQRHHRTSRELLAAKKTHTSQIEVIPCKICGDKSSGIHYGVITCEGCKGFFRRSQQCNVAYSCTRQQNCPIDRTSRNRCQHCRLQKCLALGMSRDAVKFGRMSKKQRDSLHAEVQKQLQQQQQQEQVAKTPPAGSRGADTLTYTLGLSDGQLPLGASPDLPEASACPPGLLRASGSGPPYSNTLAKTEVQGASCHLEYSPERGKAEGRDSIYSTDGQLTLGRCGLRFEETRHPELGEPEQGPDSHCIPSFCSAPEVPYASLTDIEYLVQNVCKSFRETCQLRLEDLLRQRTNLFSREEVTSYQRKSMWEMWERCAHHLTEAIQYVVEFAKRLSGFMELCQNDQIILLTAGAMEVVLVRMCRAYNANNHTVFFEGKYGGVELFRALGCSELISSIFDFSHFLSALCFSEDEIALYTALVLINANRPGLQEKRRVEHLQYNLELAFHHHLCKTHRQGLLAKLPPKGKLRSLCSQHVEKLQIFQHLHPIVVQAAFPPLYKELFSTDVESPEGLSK
# Assay: qHTS for inhibitors of ROR gamma transcriptional activity; further: nearly all actives have a fitted effect of over 60% in size
# Details: Drosophila S2 Gal4-RORgamma UAS-luciferase reporter, 20 h; series mostly up to 53.6 µM
# Summary of the method: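 In this cell-based reporter format, copper sulfate (700 uM final) drives Gal4–ROR gamma fusion expression from a metallothionein promoter in Drosophila Schneider cells; compounds preincubated 1 hr, reporter read after 20 hr at ambient temperature.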
# Potency means the concentration at half of the fitted maximal effect.
Compound,Potency,"activity change, negative = inhibition"
O=S(=O)(O)c1nc2ccccc2n1Cc1ccc(Cl)cc1,inactive,
CC1CCN(C(=O)/C(=C\c2ccccc2F)NC(=O)c2ccccc2)CC1,inactive,
Cc1ccc(N/C=C/C(=O)c2ccccc2)cc1C,0.282 µM (active),
Cc1cccnc1NC(=O)c1cccc(S(=O)(=O)N2CCN(c3ccc(F)cc3)CC2)c1,inactive,
Cc1cc(=O)oc2c(C)c(OC(C)C(=O)NC3CCN(Cc4ccccc4)CC3)ccc12 (configuration not stated),inactive,
O=C(CCOc1ccccc1)NCc1ccccc1,,5.22% [at 0.365 µM]
COc1cc2[nH]c(=S)n(Cc3ccc(F)cc3)c(=O)c2cc1OC,1.78 µM (active),
COc1ccc(Sc2nc(-c3ccccc3)ncc2OC)cc1,inactive,
CCCc1nc2sc3c(c2c(=O)n1NC(=O)CCCl)CCCC3,inactive,
Cc1ccc(CN(C)Cc2cc(=O)oc3cc(C)c(Cl)cc23)cc1,inactive,
O=C(COc1ccc(Cl)cc1)NCCS(=O)(=O)N1CCN(c2ccc(F)cc2)CC1,inactive,
CCOCCCN(C)C1CCN(C(=O)c2oc3ccccc3c2NC(=O)COc2cccc(C)c2)CC1,inactive,
NS(=O)(=O)c1ccc(NC(=S)NC(=O)c2cccc(Br)c2)cc1,11.2 µM (active),
COc1ccc(-c2noc(-c3cccc(OC)c3OC)n2)cc1OC,inactive,
Cc1ccc(-c2ccc(=O)n(Cc3ccc(F)cc3Cl)n2)cc1,inactive,
O=S(=O)(c1ccc(Br)cc1)N1CCC(c2nc3ccccc3[nH]2)CC1,inactive,
CCOC(=O)C1(Cc2ccccc2C)CCCN(C(=O)CCc2c(C)noc2C)C1 (configuration not stated),inactive,
C/C(N)=C(/C#N)C(=O)COC(=O)C1=NN(c2ccccc2)C(=O)CC1,inactive,
Cc1ccc(Cn2c(=N)c(S(=O)(=O)c3ccc(C)cc3)cc3c(=O)n4ccccc4nc32)cc1,inactive,
Cc1cc(C)c2c(-c3ccc(F)cc3)c(C#N)c(=O)n(C)c2n1,inactive,
O=C(Nc1ccc(S(=O)(=O)Nc2ncccn2)cc1)C12CC3CC(CC(C3)C1)C2,inactive,
COc1ccc(C(=O)NC(C)c2nccs2)cc1OC1CCN(C(C)C)CC1 (configuration not stated),inactive,
CCN1CCN(c2ccc(NC(=O)c3cnccn3)cc2)CC1,inactive,

Compound,Potency,"activity change, negative = inhibition"
CCC(C)NC(=O)c1c(N)n(/N=C/c2cccs2)c2nc3ccccc3nc12 (configuration not stated),10 µM (active),
COc1ccccc1OCC(=O)Nc1c2c(nn1-c1ccc(F)cc1)CS(=O)(=O)C2,inactive,
Cc1c(C)c2c(OCC(=O)NCCCO)cc3c(c2oc1=O)CCC(C)(C)O3,inactive,
COc1ccc(-c2oc3ncn(Cc4ccco4)c(=N)c3c2-c2ccc(OC)cc2)cc1,12.6 µM (active),
O=C(Cn1ccc2cc(S(=O)(=O)N3CCCC3)ccc21)NCc1ccccc1,inactive,
COc1cccc(S(=O)(=O)NCc2ccc(C(=O)NCc3ccccn3)cc2)c1,inactive,
COc1ccc2[nH]cc(/C=C(/C#N)S(=O)(=O)c3ccccc3)c2c1,7.08 µM (active),
CCCCc1nc2c(=O)[nH]c3ccccc3c2o1,inactive,
Cc1cccc([C@@H]2[C@@H]3C(=O)N(C)C(=O)[C@@H]3[C@@H]3C(=O)Nc4ccccc4C(=O)N23)c1,inactive,
O=C(CCCc1ccccc1)NCc1ccccc1,inactive,
CCCc1ccc(-c2csc(NC(=O)Cc3cccs3)n2)cc1,12.6 µM (active),
COc1ccc(Cc2nnc(NC(=O)c3cc(OC)c(OC)c(OC)c3)s2)cc1OC,7.08 µM (active),
Cc1cc(C)c([N+](=O)[O-])cc1-c1ccc(/C=N/NC(=O)c2nonc2N)o1,11.2 µM (active),
O=C1CN(C(=O)c2cc(F)cc(F)c2)c2ccccc2N1,inactive,
O=C(c1cccc(Br)c1)N1CCN(C2=NS(=O)(=O)c3ccccc32)CC1,inactive,
CCOc1ccc(-n2c(O)c(/C=N/Nc3nnc(C)c(=O)[nH]3)c3ccccc3c2=O)cc1,inactive,
C=CCNC(=O)CSc1nc2scc(-c3ccco3)c2c(=O)n1CC=C,inactive,
CCn1nc(C)c(CNC(=O)C2CCC(=O)N(Cc3cccc(F)c3)C2)c1C (configuration not stated),inactive,
Cc1ccc(NC(=O)[C@H](Cc2ccccc2)NC(=O)C2CCNCC2)cc1,inactive,
COc1ccc(C(=O)NC2CC(C)(C)Cc3c2cnn3-c2ccccc2C)o1 (configuration not stated),inactive,
Cc1ccc2c(C)c(C(=O)N(C)Cc3ccncn3)oc2c1C,inactive,
CCC(C)(C)NC(=O)CN(C(=O)CCC(=O)Nc1nccs1)c1ccc2c(c1)OCO2,inactive,
COc1ccc(/C=N/OCc2ccccc2C#N)c(OC)c1,inactive,

Compound,Potency,"activity change, negative = inhibition"
CC(=O)c1cccc(NC(=O)COc2ccc(S(=O)(=O)N3CCOCC3)cc2)c1,inactive,
O=C(Cc1cccc2ccccc12)NCCC1=CCCCC1,,11.1% [at 10 µM]
C=C1C(=CC=C2CCC[C@@]3(C)[C@@H]2CC[C@H]3[C@H](C)CCCC(C)C)C[C@@H](O)C[C@@H]1O,12.6 µM (active),
Cc1cc(C)cc(OCC(=O)NC(C)c2ccccc2)c1 (configuration not stated),inactive,
CCc1ccc(NC(=O)CCNS(=O)(=O)c2cccs2)cc1,inactive,
CC(C)[C@H](NC(=O)N1CC(=O)Nc2ccccc21)C(=O)N[C@@H](Cc1c[nH]c2ccccc12)C(=O)O,inactive,
N#Cc1c(Cl)nc(-c2cccnc2)nc1-c1ccccc1,inactive,
COc1ccc(-n2cnnc2SCC(=O)Nc2cccc(S(N)(=O)=O)c2)cc1,inactive,
Cc1cnc(C)c(N2CCN(C(=O)C3CCC(=O)N(CCc4cccc(F)c4)C3)CC2)n1 (configuration not stated),inactive,
CCN(CC)c1ccc(/C=N/NC(=O)CNC(=O)c2cccnc2)cc1,inactive,
O=C1N=C(N2CCc3ccccc3C2)S/C1=C\c1ccc(O)cc1,1.12 µM (active),
CCOC(=O)c1ccc(NC(=O)c2nc[nH]c2C(=O)N[C@@H](CCCCNC(=O)OC(C)(C)C)C(=O)OC(C)(C)C)cc1,11.2 µM (active),
COc1ccc(N2CCN(C(=O)c3ccc(N4CCCCS4(=O)=O)cc3)CC2)cc1,inactive,
C/C(=N/Nc1nc(-c2ccccc2)c(CC(=O)O)s1)c1ccccc1,11.2 µM (active),
COc1ccc(-c2csc(-c3cccs3)n2)cc1OC,inactive,
CCOC(=O)N1CCC(N2Cc3cccc(C(=O)Nc4c(C)cccc4CC)c3C2=O)CC1,inactive,
COc1ccc(NC(=O)CCn2ccnc2)c(OC)c1,inactive,
COc1cc(C(=O)NCc2ccncc2)cc(Br)c1OCc1ccccc1,inactive,
Cc1nnsc1C(=O)N/N=C/c1cccc(C(F)(F)F)c1,inactive,
COc1ccc(C2c3[nH]c4ccccc4c3C[C@H]3C(=O)N(CC(C)C)CC(=O)N23)c(OC)c1 (some centres not stated),inactive,
S=c1[nH]nc(-c2ccc(Cl)cc2)n1CC1CCCO1 (configuration not stated),11.2 µM (active),
